# Source: the supplement of paper PMC6555819
# How the values were obtained:
# Experiment in all cases: PBM binding z-score (relative to random genomic background probes); higher = stronger binding; sequences stand for … in GC…GCGATTGACAGCGTAGAATGAAGG
# [1] = test system: FXR:RXRa (NR concentration 270 nM, RXRa partner concentration 90 nM)
# Procedure, shortened: (§1)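 Each nuclear receptor dimer, without ligand, was incubated for 1 h on custom Agilent 4×180K protein-binding microarrays. Binding was detected with antibodies against each partner (one per run), and scanned fluorescence was regression-normalized. The binding z-scores are referenced to random human genomic background probes.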
# [2] = test system: LXRa:RXRa (NR concentration 270 nM, RXRa partner concentration 90 nM)
# Procedure, shortened: as §1
# [3] = test system: LXRa homodimer (NR concentration 270 nM)
# Procedure, shortened: as §1
# [4] = test system: LXRb:RXRa (NR concentration 270 nM, RXRa partner concentration 90 nM)
# Procedure, shortened: as §1
# [5] = test system: LXRb homodimer (NR concentration 270 nM)
# Procedure, shortened: as §1
# [6] = test system: PPARa:RXRa (NR concentration 270 nM, RXRa partner concentration 90 nM)
# Procedure, shortened: as §1
# [7] = test system: PPARg:RXRa (NR concentration 180 nM, RXRa partner concentration 90 nM)
# Procedure, shortened: as §1
# [8] = test system: PPARg:RXRa 270nM:90nM, anti-RXR (NR concentration 270 nM, RXRa partner concentration 90 nM)
# Procedure, shortened: as §1
# [9] = test system: PPARg:RXRa 30nM:10nM, anti-RXR (NR concentration 30 nM, RXRa partner concentration 10 nM)
# Procedure, shortened: as §1
# [10] = test system: PPARg:RXRa 90nM:30nM, anti-RXR (NR concentration 90 nM, RXRa partner concentration 30 nM)
# Procedure, shortened: as §1
Sequence,PBM binding z-score [1],PBM binding z-score [2],PBM binding z-score [3],PBM binding z-score [4],PBM binding z-score [5],PBM binding z-score [6],PBM binding z-score [7],PBM binding z-score [8],PBM binding z-score [9],PBM binding z-score [10]
ACTAGTAGGCCAAGTTTGGGTCACTCAAACAAAG,0.368,0.0962,-0.261,0.884,-0.17,2.34,2.17,2.27,0.504,1.13
CGAACGAGGGCATGAGTTGATAGCCAATGCCGAT,0.587,0.378,-0.567,-0.0834,-0.821,1.33,1.39,1.49,0.255,0.727
CCTTATGGGTCACGAGGTTATAGCACGACGAGCG,6.1,3.8,0.305,3.32,-0.173,5.75,8.15,6.96,4.18,6.72
TCTGCTAGGTCAACGATGCTCAGCTAATCTGCTA,2.94,1.88,-0.569,1.22,-0.547,3.02,2.04,2.92,1.7,2.32
TCATATAGATAAATGCTAGGTGAAAGTCCGATCT,0.784,0.813,0.103,0.591,-0.152,0.912,0.876,2.09,3.93,3.03
TCATATAGGTAAACAGGTGAAAGCCCGTAAGTTA,0.95,1.13,0.0822,0.763,-0.22,2.4,2.7,3.37,3.79,3.69
GCTAGTTGGTCCGTAAAAGGTCACACACCGGTCG,3.14,4.48,3.93,3.92,0.618,4.14,1.33,3.29,0.779,2.39
CCTTACGGGTCACGAGGTTATAGAACGACGAGCG,6.7,4.58,0.451,4.12,-0.0451,6.16,7.18,6.91,3.33,5.23
GCGACTGGTGCAAAGCAGGTTACCATAAGGTTGG,-0.455,-0.431,-0.586,-0.35,-0.861,0.293,0.344,-0.0216,-0.591,-0.439
TTACCAAGGTGAAGGTCGCTGATCCCTCTGTAGA,1.1,0.984,-0.243,0.689,-1.18,2.43,2.63,4.12,1.98,3.68
AGAATGAGGTTATTAAGAGCAGGGAATTGCGGTC,1.73,1.76,0.247,1.32,0.0744,2.77,1.58,1.87,0.503,1.45
CGAACCAGGGCATGAGTTGATAGCAAATGCCGAT,-0.0641,-0.00251,-0.295,-0.304,-1.08,0.552,1.15,1.2,-0.166,0.593
GGAACGAGGGCAAGTTGAAAGCAGAGTTTGATGG,0.833,0.231,-0.173,0.237,-0.789,1.94,1.02,1.12,0.000931,0.87
CCGACTGGGGCATAGGTTACCATACTCAGTACGA,-0.122,-0.0807,-0.232,0.581,-1.1,3.58,8.18,7.34,6.9,7.37
CGAACTAGGTCAAGGGCAGTGAATCTCCGCACGC,3.56,2.14,-0.0571,1.21,-0.428,4.64,8.03,6.75,4.74,6.89
ATACCAAGGTGATCGTGAGGTCGTTGATACTAAC,1.86,1.35,0.615,1.5,0.284,1.67,0.613,0.439,0.0505,0.47
AATACTGGGTCACTAGGCCAGAGTAGGTACGAAT,1.9,1.69,0.246,1.5,0.438,4.37,8.02,5.97,3.2,4.75
TCTTGTAGAACAAGCAGGTTAAGAAAGCCTGAGT,0.0411,-0.117,-0.158,-0.0832,-0.582,0.777,-0.27,1.19,2.58,1.82
CCTACTGGCCCAAAGGTCATTGATTCCAATGCTC,4.8,5.12,4.37,4.8,1.23,5.27,7.37,7.17,5.9,7.85
ACAGACAGGTGAGTGAAGGTAACACAGCTGGACG,0.433,0.227,-0.295,-0.073,-0.319,0.307,1.16,0.43,0.00598,0.0299
ATCGAAAGGTCGTGTGGTGAGTATACAGAAAGGC,4.91,4.22,0.724,3.43,1.53,4.84,3.01,3.37,1.38,2.57
GGGACTGGGGCATCAGCAGGTTACCATAACTTAA,0.464,0.607,0.713,1.81,2.25,2.25,3.27,2.6,0.527,1.93
TCATATAGGTAATCCAGGTGAAAGTCGGCATCTA,1.03,1.21,0.37,0.829,0.397,2.4,1.87,2.9,4.14,3.53
CGTCCAAGGTCATAGGAGGGCAGTGAAGACAGAT,7.39,6.11,1.55,4.12,0.284,5.68,5.29,5.19,1.85,3.99
ATTCAAAGTTCAGGACGAGGTAACGTAAAGCACG,4.14,4.12,1.92,2.22,1.06,3.21,2.19,2.41,1.01,1.54
